Bead autofluor – flagged as autofluorescent in microsphere protease counterscreen; compound autofluorescence counterscreen, microsphere flow cytometry; stronger effect = higher value; actives 3.1% (n = 360,000); fluorescence intensity (test concentration not listed); in the data active means fluorescence intensity above about 16000; inconclusive means no clear call, values can overlap the other calls
BoNT F protease – BoNT/F light chain protease inhibitors, primary screen, biochemical, flow cytometry, MLPCN library; actives 0.22% (n = 360,000); Botulinum neurotoxin type F light chain protease (Clostridium botulinum); AID 588497, 2011; inhibition, % at 10 µM; Multiplex microsphere protease cleavage assay; in the data active means inhibition above about 35%, passing the limit was not always enough; inconclusive means no clear call, values can overlap the other calls; further: plate controls were buffer without enzyme for full effect and enzyme alone for no effect
Anthrax LF prot – Bacillus anthracis LF protease inhibitors, primary screen, biochemical, multiplex microsphere, MLPCN library; Lethal factor (Bacillus anthracis), P15917; multiplex microsphere protease cleavage assay; inhibition, % at 10 µM; actives 0.12% (n = 360,000); AID 588501, 2011; further: plate controls were buffer without enzyme for full effect and enzyme alone for no effect
BoNT A protease – BoNT/A light chain protease inhibitors, primary screen, biochemical, flow cytometry, MLPCN library; actives 0.17% (n = 360,000); inhibition, % at 10 µM; multiplex microsphere protease substrate cleavage; AID 588499, 2011; Botulinum neurotoxin type A light chain protease (Clostridium botulinum A str. ATCC 3502); further: plate controls were buffer without enzyme for full effect and enzyme alone for no effect
An asterisk follows results filed as active; ? = inconclusive. An excerpt weighted towards active compounds, which were near 3.5% of everything screened. Unless noted, no stated cut-off is given here; in the data, active means inhibition above about 30%; inconclusive means no clear call, values can overlap the other calls; inactive means below that.

SMILES	Bead autofluor	BoNT F protease	Anthrax LF prot	BoNT A protease
COCCNC(=O)C1CCCN(C(=O)c2ccnc(Cl)c2)CC1 (stereo not drawn)	3983	0.3	-5.7	-0.5
CC1CCc2sc(C(=O)NNC(=S)NC3CC3)cc2C1 (stereo not drawn)	5656	-4.1	-1.4	-0.2
CC1(C)Cc2c(c(N3CCOCC3)nc3sc4c(NCc5ccccc5)nnnc4c23)CS1	23609*	-0.3	-1.6	-0.7
CC1(C)CC(=O)c2sc(NC(=O)C3CC3)nc2C1	5400	-6.2	-3.6	-0.4
N#C/C(=C/c1ccc(-c2ccccc2)o1)c1nc(-c2cccs2)cs1	15612	30.5	34.1*	47.5*
COc1ccc(NC(=O)c2ccc(C(=O)Nc3ccc(OC)cc3OC)cc2)c(OC)c1	2009	-2.0	2.7	0.3
Cc1cc(NC(=O)CSc2nc3sc4c(c3c(=O)n2C)CCCC4)no1	17695*	-4.5	0.7	-4.7
COc1ccccc1-c1cnc(C(O)c2ccc(F)cc2C)[nH]1 (stereo not drawn)	3727	-8.0	-4.3	-0.5
Cc1cc(O)c(NC(=O)c2ccc(Br)o2)cc1C	21608*	4.3	-3.7	1.9
COc1cc(NC(=O)c2c(F)c(F)c(F)c(F)c2F)c(OC)cc1Cl	21733*	1.2	-2.1	1.5
O=C(Nc1cccc(-c2nc3ccccc3s2)c1)c1ccc2c(c1)OCO2	9589	3.7	-1.2	1.8
O=C(Nc1cccc(Cl)c1)Nc1ccccc1C(=O)O	8318	-30.1	4.7	-7.6
CC(C)c1[nH]c(=O)c(C#N)c2c1COC(C)(C)C2	21618*	-3.3	-0.7	-3.6
CCC(=O)Nc1ccc(C(=O)NCc2ccccn2)cc1	2008	-2.4	-0.5	-0.5
Cc1ccc(-c2noc(CNc3ccccc3)n2)cc1	21856*	-0.7	-2.7	?
COc1ccc(C(=O)CCC(=O)O)c(C)c1	22646*	0.8	-4.3	1.0
CC(=O)c1ccc2cc3c(cc2c1)OCO3	3943	-4.4	0.2	-0.3
CCc1nnc(NC(=O)CCN2C(=O)c3ccccc3C2=O)s1	22862*	-1.6	-2.3	0.2
CC(C)/C=N/Nc1nc(-c2ccc(Br)cc2)cs1	2241	-2.8	-1.8	1.0
CCCC(=O)Nc1cc(-c2cn3cccnc3n2)ccc1OC	18918*	6.9	-0.5	5.3
O=C(NNS(=O)(=O)c1ccccc1[N+](=O)[O-])c1ccc(O)cc1	24381*	-4.8	0.4	-1.0
CC(=O)C1=C(O)C(=O)N(c2ccc(C)cc2)C1c1ccc([N+](=O)[O-])cc1 (stereo not drawn)	2681	-1.9	-1.0	-0.8
CCCCOC(=O)Nc1ccc(C(=O)OC)cc1	21923*	1.0	-1.5	0.4
Cc1ncsc1C(=O)Nc1nc2c(s1)CC(C)CC2 (stereo not drawn)	16464*	-2.0	-6.0	-0.6
Cc1cc(C(=O)COC(=O)C2=NNC(=O)CC2)c(C)n1-c1cccc(C(F)(F)F)c1	17667*	4.8	-11.2	6.4
SMILES	Bead autofluor	BoNT F protease	Anthrax LF prot	BoNT A protease
CCCCCCOC(=O)C(C#N)c1nc2ccccc2nc1N1CCN(C)CC1 (stereo not drawn)	8819	1.9	25.3	4.0
CCN1C(=O)[C@@H]2[C@@H]3CN(S(=O)(=O)c4ccc(C)cc4)[C@@H](c4ccccc4Cl)[C@@H]3C(=O)C[C@@H]2C1=O	5594	-3.8	1.5	-0.3
Cc1ccc(C)c(NC(=O)CSc2nnc(CCNC(=O)OC(C)(C)C)o2)c1	15807	0.4	6.4	0.8
CC(C)=CC(=O)O[C@@H]1Cc2cc3ccc(=O)oc3cc2OC1(C)C	2889	-7.9	-6.2	-0.7
Cc1cc(/C=C(\C#N)c2nc3ccccc3[nH]2)c(C)n1C	2731	-11.6	-5.4	-1.1
CCOc1ccc2[nH]c(=O)c(C(c3nnnn3C3CCCCC3)N3CCN(CC)CC3)cc2c1 (stereo not drawn)	21002*	-1.5	2.3	?
COc1c(F)c(F)c(C(=O)O)c(Nc2ccc(C)cc2)c1F	22057*	-5.1	-1.4	-4.9
CN1CCN(S(=O)(=O)c2ccc(-c3ccccc3)cc2)CC1	22073*	2.8	2.1	1.4
COc1ccc(NC(=O)CSc2nnc(-c3ccccc3)n2N)cc1	3565	-0.9	-4.1	0.4
CCOc1ccccc1N=NC1C(=O)N(C(N)=S)N=C1C (stereo not drawn)	3694	-4.9	-2.8	3.6
CC(C(=O)NCC1CCCCC1)N1CCN(S(=O)(=O)c2cccs2)CC1 (stereo not drawn)	5197	-5.7	-0.3	2.1
